Experimental data: PubChem BioAssay (NCATS)
Inconclusive results are not listed. The source made the active and inactive calls. Calls come from the whole dose curve; as a rule, active = well fitted activation curve with a large enough effect; inconclusive = small, poorly fitted or top-dose-only effect; inactive = no such curve, though single readings can be large or run the other way.
Potency is the fitted concentration of half-maximal effect.

The compounds below were run against Cellular tumor antigen p53 (Homo sapiens) (UniProt P04637) (assay: Primary qHTS for small molecule compounds that upregulate eGFP-tagged delta133p53alpha (in N-terminal) cells. (AID 2060322; note: nearly all actives have a fitted effect of over 75% in size;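 for activation: cells pre-induced with doxycycline then dosed without doxycycline; series mostly up to about 56 µM; 0% = DMSO vehicle and 100% = reference activator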)). Details: NCI-H358 eGFP-delta133p53alpha fluorescence, 24 h; activation: hits give high values.
Cellular tumor antigen p53 (Homo sapiens), sequence (P04637 whole entry, looked up): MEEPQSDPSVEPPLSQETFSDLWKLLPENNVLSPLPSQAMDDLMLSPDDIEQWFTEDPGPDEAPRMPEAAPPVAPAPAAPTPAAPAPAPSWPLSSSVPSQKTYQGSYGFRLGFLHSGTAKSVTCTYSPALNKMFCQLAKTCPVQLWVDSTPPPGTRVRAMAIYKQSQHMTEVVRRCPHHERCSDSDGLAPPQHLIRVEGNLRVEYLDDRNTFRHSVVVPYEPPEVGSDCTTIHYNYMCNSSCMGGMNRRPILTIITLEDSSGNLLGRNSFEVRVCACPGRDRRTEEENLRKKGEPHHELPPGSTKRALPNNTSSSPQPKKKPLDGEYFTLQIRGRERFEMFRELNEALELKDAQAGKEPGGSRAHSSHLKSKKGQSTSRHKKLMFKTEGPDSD
Summary of the method: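 NCI-H358 cells pre-induced 24 h with 10 ng/ml doxycycline for eGFP-delta133p53alpha, plated dox-free and exposed 24 h at 37C to titrated compounds. Fixed, Hoechst-stained; gated GFP peak intensity by laser scanning cytometry, normalized to DMSO (0%) and 57.5 uM 5-azacytidine (100%).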
For `C[N+]1(C)[C@@H]2CC[C@H]1CC(OC(=O)C(O)c1ccccc1)C2` (some centres undefined), the activation was 13.7% (inactive). In the case of `C=C(C(=O)OC)[C@]12O[C@@](C)(CC[C@@]3(O)/C(=C\C)C(=O)O[C@]3(C)C[C@@H]1OC(=O)C(CO)CN1CCCC1C(=O)O)CC2=O` (some centres undefined), the activation is reported as -18.8% (inactive). For `COc1ccnc2[nH]cc(C(=O)C(=O)N3CCN(C(=O)c4ccccc4)CC3C)c12` (centres undefined), the activation was -3% (inactive). With `CC1=C2CC(=O)C(C)CC/C=C(\C)CC2(O)OC1=O` (centres undefined) the activation was -1.53% (inactive). For `O=C(O)C(O[C@@H]1O[C@H](CO[C@@H]2O[C@H](CO)[C@@H](O)[C@H](O)[C@H]2O)[C@@H](O)[C@H](O)[C@H]1O)c1ccccc1` (some centres undefined), the activation was -16% (inactive). `C/C=C/C=C/[C@@H]1O[C@](O)([C@H](CC)C(=O)NC/C=C/C=C(\C)[C@@H](OC)[C@@H](C)[C@@H]2O[C@H](/C=C/C=C/C=C(\C)C(=O)c3c(O)ccn(C)c3=O)[C@H](O)[C@@H]2O)[C@H](O)[C@H](O)C1(C)C` was tested, and the activation was 4.58% (inactive). With `C=C(C)C1CCC(C)C12CC(O)C1(C)OC1C2OC(=O)C(N)CCC(=O)O` (centres undefined) the activation was -6.11% (inactive). With `O=C1NC(=Nc2ccccc2F)S/C1=C\c1ccc(C(=O)O)cc1` the activation was 0.333% (inactive). In the case of `Cc1cc(Cn2cnc3c2CC(C(=O)O)N(C(=O)C(c2ccccc2)c2ccccc2)C3)ccc1N(C)C` (centres undefined), the activation is reported as -7.64% (inactive). With `COC(=O)C(Cc1ccccc1)NC(=O)c1ccccc1` (centres undefined) the activation was 6.87% (inactive). For `C=CC(C)(O)CC[C@H]1C(=C)CCC2[C@](C)(C(=O)O)CCC[C@@]21C` (some centres undefined), the activation was 24.1% (inactive). `CC1CC[C@]2(C(=O)O)CC[C@]3(C(=O)O)C(=CCC4[C@@]5(C)CC[C@H](O[C@@H]6O[C@H](CO)[C@@H](O)[C@H](O)[C@H]6O)C(C)(C)C5CC[C@]43C)C2C1C` (some centres undefined) was tested, and the activation was 0.893% (inactive). `Cc1cc(O)c(C(C)C)cc1O[C@@H]1O[C@H](CO)[C@@H](O)[C@H](O)[C@H]1O` was tested, and the activation was -17.6% (inactive). `COC(=O)C1=CO[C@@H](O[C@@H]2O[C@H](CO)[C@@H](O)[C@H](O)[C@H]2O)[C@@H]2[C@@H](C)[C@@H](OC(=O)/C=C/c3ccccc3)[C@@H](O)[C@H]12` was tested, and the activation was -5.34% (inactive). For `CC1(C)CC[C@]2(C(=O)O[C@@H]3O[C@H](CO)[C@@H](O)[C@H](O)[C@H]3O)CC[C@]3(C)C(=CCC4[C@@]5(C)C[C@@H](O)[C@H](O)[C@](C)(C=O)C5CC[C@]43C)[C@@H]2[C@@H]1O` (some centres undefined), the activation was -0.893% (inactive). `C=C[C@H]1[C@H](O[C@@H]2O[C@H](CO)[C@@H](O)[C@H](O)[C@H]2O)OC=C(C(=O)OC)[C@H]1CC=O` was tested, and the activation was -32.8% (inactive). In the case of `C=CC1(C)CC=C2C(CCC3C(C)(C(=O)O)CCCC23C)C1` (centres undefined), the activation is reported as -1.53% (inactive). With `O=C(O)CC/C=C\C[C@H]1CO[C@@H](c2ccccc2Cl)O[C@H]1c1ccccc1O` the activation was -9.67% (inactive). In the case of `OC[C@H]1O[C@@H](OC[C@H]2O[C@@H](OC/C=C/c3ccccc3)[C@H](O)[C@@H](O)[C@@H]2O)[C@@H](O)[C@@H]1O`, the activation is reported as 20.5% (inactive). `C=C1C(=O)O[C@@H]2[C@H]3C(C)=CC(=O)C3=C(C)CC[C@@H]12` was tested, and the Potency was 10.7 µM (active). `C/C1=C\CCC(C)CCO[C@@H]2O[C@H](CO[C@@H]3OC[C@H](O)[C@H](O)[C@H]3OC1=O)[C@@H](O)[C@H](O)[C@H]2O` (some centres undefined) was tested, and the activation was -24.1% (inactive). In the case of `COC1OC(OC)C(O)(CCC2(C)C(C)CCC3(C)C2CC(O)C(O)C32CO2)C1O` (centres undefined), the activation is reported as 0.763% (inactive). In the case of `C[C@]12C[C@@H](O)[C@@H]3C[C@@]1(O[C@@H]1O[C@H](CO)[C@@H](O)[C@H](O)[C@H]1O)[C@]3(COC(=O)c1ccccc1)C(=O)O2`, the activation is reported as 25.9% (inactive). For `CC1(C)CCC[C@]2(C)C1CC=C(CO)[C@H]2CC/C(=C/CO)CO` (some centres undefined), the activation was -15.3% (inactive). For `CC(C)=CCCC1(C)C=Cc2c(c(C)cc3c2[nH]c2ccccc23)O1` (centres undefined), the activation was 2.29% (inactive). For `C=C1C(=O)O[C@@H]2C[C@@]3(C)C[C@@H](O)C[C@H](C)C3=C[C@H]12`, the Potency was 23.9 µM (active). With `CC(C)(C)c1cc(CN2CCN(CC(O)c3ccc(Cl)cc3)CC2)cc(C(C)(C)C)c1O` (centres undefined) the activation was -0.477% (inactive). In the case of `CCN(CC)CCCCCCNc1cc(OC)cc2c(C)ccnc12`, the activation is reported as -2.86% (inactive). For `O=C(O)[C@H]1CCCC[C@H]1C(=O)N1CCc2ccccc2[C@H]1CN1C(=O)c2ccccc2C1=O`, the activation was -3% (inactive).
